Measurements: PubChem BioAssay (Tox21)
Unmarked numbers belong to inactive results. Inconclusive results are not listed. A call without a number means that no potency is given here. Calls of active or inactive are those of the source. Unless noted, calls follow the shape of the dose curve; as a rule, active = well fitted curve in the direction sought with a large enough effect in the repeat runs; inconclusive = weak or mixed curves; inactive = no such curve, though single readings can be large; an effect the other way counts as inactive or inconclusive.

What was measured:
[1] = qHTS assay to test for compound auto fluorescence at 535 nm (green) in HEK293 cells (AID 720680)
[2] = qHTS assay to test for compound auto fluorescence at 460 nm (blue) in HEK293 cell free culture (AID 720681)
Procedure, shortened: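 Compounds were added to cell-free DMEM with 10% FBS and fluorescence read directly. The blue channel used 405 nm excitation and 460 nm emission, with triamterene as the reference fluorophore.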

[3] = qHTS assay to test for compound auto fluorescence at 535 nm (green) in HEK293 cell free culture (AID 720682)
Procedure, shortened: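 Cell-free medium (DMEM, 10% FBS) receives compound or DMSO by pintool. Plate read directly at Ex 485/Em 535 nm. Signal converted to fluorescein equivalency.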

[4] = qHTS assay to test for compound auto fluorescence at 590 nm (red) in HEK293 cell free culture (AID 720683)
Procedure, shortened: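 Cell-free wells of DMEM with 10% FBS received compound, and intrinsic fluorescence was read at excitation/emission 540/590 nm. Values expressed as equivalence to Rose Bengal sodium.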

[5] = qHTS assay to test for compound auto fluorescence at 460 nm (blue) in HepG2 cell free culture (AID 720685)
Procedure, shortened: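 Compound (23 nL) or DMSO pinned into cell-free MEM with 10% FBS; blue fluorescence read at 405/460 nm excitation/emission, expressed as auto-fluorescence equivalency to triamterene.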

[6] = qHTS assay to test for compound auto fluorescence at 460 nm (blue) in HepG2 cells (AID 720687)
Procedure, shortened: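 HepG2 cells in MEM with 10% FBS, attached overnight at 37 C, were exposed to compound or DMSO for 1 hr at 37 C, 5% CO2. Blue fluorescence was read at 405/460 nm, with triamterene as reference fluorophore.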

[7] = target: Glucocorticoid receptor (Homo sapiens) (UniProt P04150); experiment: qHTS assay to identify small molecule agonists of the glucocorticoid receptor (GR) signaling pathway (AID 720691; active = well fitted activation curve with a large enough effect in the signal ratio in the repeat runs, not every such curve was filed as active; the % refers to the signal ratio)
Procedure, shortened: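 Fluorescence intensity from LiveBLAzer B/G FRET substrate (2 h, room temperature) reports beta-lactamase expression driven by the glucocorticoid response element in GR-bla HeLa cells after 18 h compound exposure at 37 C.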

[8] = qHTS assay to identify small molecule antagonists of the glucocorticoid receptor (GR) signaling pathway - cell viability counter screen (AID 720693); also: nearly all actives have a fitted effect of over 55% in size
[9] = qHTS assay for identifying genotoxic compounds that show differential cytotoxicity against isogenic chicken DT40 cell lines with known DNA damage response pathways - wild type cell line (AID 743012); also: nearly all actives have a fitted effect of over 60% in size
Procedure, shortened: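 Wild type DT40, 300 cells/well, ~0.5 h settle at 37 C/5% CO2; compounds in DMSO added by pintool; 40 h at 37 C/5% CO2; CellTiter-Glo, 30 min RT; luminescence.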

[10] = qHTS assay for identifying genotoxic compounds that show differential cytotoxicity against isogenic chicken DT40 cell lines with known DNA damage response pathways - Rev3 mutant cell line (AID 743014); also: nearly all actives have a fitted effect of over 55% in size
[11] = qHTS assay for identifying genotoxic compounds that show differential cytotoxicity against isogenic chicken DT40 cell lines with known DNA damage response pathways - Rad54/Ku70 mutant cell line (AID 743015); also: nearly all actives have a fitted effect of over 60% in size; also: potency is read from the fitted curve at half-maximal effect
[12] = qHTS assay to identify small molecule antagonists of the androgen receptor (AR) signaling pathway - cell viability counter screen (AID 743033; also: nearly all actives have a fitted effect of over 45% in size)
[13] = qHTS assay to identify small molecule antagonists of the androgen receptor (AR) signaling pathway using the MDA cell line - cell viability counter screen (AID 743041; also: nearly all actives have a fitted effect of over 45% in size)
Procedure, shortened: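 Same-well cytotoxicity was assessed by CellTiter-Fluor in MDA-kb2 AR-luc cells after 16 h of compound treatment under R1881 agonism.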

[14] = qHTS assay to test for compound auto fluorescence at 535 nm (green) in HepG2 cell free culture (AID 720686)
[15] = qHTS assay to test for compound auto fluorescence at 590 nm (red) in HepG2 cell free culture (AID 720684)
Procedure, shortened: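 Compounds are added to culture medium (MEM, 10% FBS) lacking cells, then fluorescence is read at excitation 540 nm, emission 590 nm, with Rose Bengal sodium as the equivalency standard.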

[16] = target: Glucocorticoid receptor (Homo sapiens) (UniProt P04150); experiment: qHTS assay to identify small molecule antagonists of the glucocorticoid receptor (GR) signaling pathway (AID 720692; active = well fitted inhibition curve with a large enough effect in the signal ratio in the repeat runs, not every such curve was filed as active; the % refers to the signal ratio)
Procedure, shortened: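 HeLa GR-bla cells; cmpd + dex 5 nM final, 18 h 37 C; LiveBLAzer B/G FRET substrate 2 h RT; fluorescence intensity read. Antagonist mode, qHTS.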

Sequence of Glucocorticoid receptor (Homo sapiens) (P04150 whole entry, looked up): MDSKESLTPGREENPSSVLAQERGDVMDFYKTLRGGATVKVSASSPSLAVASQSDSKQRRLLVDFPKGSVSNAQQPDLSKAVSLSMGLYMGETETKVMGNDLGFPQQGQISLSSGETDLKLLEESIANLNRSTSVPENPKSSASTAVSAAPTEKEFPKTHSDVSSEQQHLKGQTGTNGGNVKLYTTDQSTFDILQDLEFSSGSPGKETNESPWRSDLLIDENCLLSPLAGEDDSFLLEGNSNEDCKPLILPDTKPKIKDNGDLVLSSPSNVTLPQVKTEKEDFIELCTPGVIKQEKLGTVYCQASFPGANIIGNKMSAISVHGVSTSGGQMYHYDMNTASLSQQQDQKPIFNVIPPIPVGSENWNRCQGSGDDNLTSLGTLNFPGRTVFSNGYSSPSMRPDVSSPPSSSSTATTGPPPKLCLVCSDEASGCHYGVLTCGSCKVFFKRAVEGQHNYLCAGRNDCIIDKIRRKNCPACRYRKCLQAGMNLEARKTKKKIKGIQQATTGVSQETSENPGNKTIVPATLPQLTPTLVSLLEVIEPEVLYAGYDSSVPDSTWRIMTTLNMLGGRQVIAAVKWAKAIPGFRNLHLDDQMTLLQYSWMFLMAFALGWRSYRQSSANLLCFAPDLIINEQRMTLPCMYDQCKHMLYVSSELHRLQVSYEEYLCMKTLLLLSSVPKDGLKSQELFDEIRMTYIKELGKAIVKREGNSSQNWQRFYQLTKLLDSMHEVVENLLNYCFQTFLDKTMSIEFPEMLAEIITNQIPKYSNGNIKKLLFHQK

Structure (SMILES)	outcome [1]	Potency [2]	outcome [3]	outcome [4]	outcome [5]	outcome [6]	Potency [7]	Potency [8]	Potency [9]	Potency [10]	Potency [11]	Potency [12]	Potency [13]	outcome [14]	outcome [15]	Potency [16]
COc1cc(CNC(=O)CCCC/C=C/C(C)C)ccc1O	inactive	inactive	inactive	inactive	inactive	inactive	inactive	inactive	inactive	inactive	inactive	inactive	inactive			
CC(=O)S[C@H](C(=O)N[C@H]1Cc2ccccc2[C@H]2CCC[C@@H](C(=O)O)N2C1=O)C(C)C	inactive	inactive	inactive	inactive	inactive	inactive	inactive	inactive		inactive	inactive	inactive	inactive	inactive		
CCC(=O)O[C@@H]1C[C@H]2CC[C@]1(C)C2(C)C	inactive	inactive	inactive	inactive	inactive	inactive	inactive	inactive	inactive	inactive	inactive	inactive	inactive	inactive		
CC(C)=CCCC(C)C=O (stereo unspecified)	inactive	inactive	inactive	inactive	inactive	inactive		inactive			61.1 µM (active)	inactive	inactive	inactive		
S=c1[nH][nH]c(=S)s1	inactive	inactive	inactive	inactive	inactive	inactive	inactive	inactive		inactive			inactive	inactive		
Cc1cc(C)n(CO)n1	inactive	inactive	inactive	inactive	inactive	inactive	inactive	inactive	inactive	inactive	inactive	inactive	inactive		inactive	
CC(O)C(C)O (stereo unspecified)	inactive	inactive	inactive	inactive	inactive	inactive	inactive	inactive	inactive	inactive	inactive	inactive	inactive	inactive		inactive
C1CCN(CN2CCCCC2)CC1	inactive	inactive	inactive	inactive	inactive	inactive		inactive	inactive	inactive	inactive	inactive	inactive	inactive		
FC1(F)C(F)(F)C(F)(F)C2(F)C(F)(C1(F)F)C(F)(F)C(F)(F)C1(F)C(F)(F)C(F)(F)C(F)(F)C(F)(F)C12F (stereo unspecified)	inactive	inactive	inactive	inactive	inactive	inactive	inactive	inactive	inactive	inactive	inactive	inactive				
